According to the supplement of paper PMC10646978:
± gives the standard deviation.

Key:
Settings in all cases: modulator concentration 10 µM
[1] = test system: RAW-Dual (murine macrophage reporter line); experiment: NF-kB reporter (SEAP) activity fold change vs agonist alone; higher = enhanced NF-kB activity
Summary of the method: (§1)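 In 384-well plates holding 50 000 RAW-Dual murine macrophage reporter cells per well, compound at 10 μM final was pre-incubated for 1 hour at 37 °C, after which a PRR agonist was added overnight. Supernatant SEAP read with QUANTI-Blue at 620 nm absorbance reported NF-κB, and Lucia luciferase read with QUANTI-Luc luminescence reported IRF. Fold change values come from dividing each reporter signal by the mean of agonist-only control wells on the same plate, averaged over replicate plates with propagated errors.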

[2] = test system: RAW-Dual (murine macrophage reporter line); experiment: IRF reporter (Lucia luciferase) activity fold change vs agonist alone; higher = enhanced IRF activity
Summary of the method: as §1

[3] = test system: RAW-Dual (murine macrophage reporter line); experiment: viability score (confluency relative to resting cells, overnight) (fraction); higher = more viable, active = viable (0.7 or more)
Summary of the method: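 In 384-well plates, RAW-Dual macrophages received compound at a final 10 μM overnight. Two confluency masks were then made with IncuCyte software from IncuCyte images of all imaged wells. The viability score is defined as confluency relative to resting cells. Passing the cutoff required both masks to lie above 70% of resting cells.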

[4] = agonist: CpG ODN 1826 0.5 ug/mL

| SMILES | NF-kB reporter [1, 4] | NF-kB reporter ([1]; agonist: LPS 0.1 ug/mL) | NF-kB reporter ([1]; agonist: MPLA […]) | IRF reporter ([2]; agonist: 3'3'-cGAMP 10 ug/mL) | IRF reporter ([2]; agonist: LPS 0.1 ug/mL) | IRF reporter ([2]; agonist: MPLA […]) | viability score [3] |
| --- | --- | --- | --- | --- | --- | --- | --- |
| CCCc1nc(C(C)(C)O)c(C(=O)OCc2oc(=O)oc2C)n1Cc1ccc(-c2ccccc2-c2nnn[nH]2)cc1 [Prestw-1190] | 1.09 ± 0.18 | 1.15 ± 0.2 | 1 ± 0.15 | 0.916 ± 0.036 | 0.987 ± 0.094 | 1.14 ± 0.15 | 1 (active) |
| COCCNC(=O)C=Cc1ccccc1 | 1.12 ± 0.12 | 0.936 ± 0.085 | 1.05 ± 0.072 | 1.02 ± 0.15 | 0.98 ± 0.055 | 1.03 ± 0.074 | 0.991 (active) |
| COC1CC2CCC(C1)N2S(=O)(=O)c1ccc(Br)cc1 (centres undefined) | 0.93 ± 0.089 | 1.05 ± 0.1 | 0.909 ± 0.04 | 1.01 ± 0.11 | 1.22 ± 0.16 | 1.15 ± 0.24 | 1.01 (active) |
| CC1CC(C)CN(S(=O)(=O)CCCOc2ccc3c(c2)OCO3)C1 (centres undefined) | 1.05 ± 0.06 | 1.04 ± 0.064 | 1.01 ± 0.061 | 0.906 ± 0.03 | 1.24 ± 0.09 | 1.05 ± 0.14 | 0.956 (active) |
| Cc1c(C)n2c3c(=O)n(Cc4ccccc4F)c(=O)n(C)c3nc2n1CCCN1CCOCC1 | 0.843 ± 0.062 | 1.1 ± 0.087 | 0.958 ± 0.052 | 1.11 ± 0.089 | 1.06 ± 0.14 | 1.05 ± 0.37 | 1.01 (active) |
| CN1C(=O)C(=C2SC(=S)N(C(CCC(=O)O)C(=O)O)C2=O)c2ccccc21 (centres undefined) | 0.793 ± 0.053 | 1.02 ± 0.07 | 0.845 ± 0.064 | 0.942 ± 0.035 | 1.28 ± 0.086 | 1.03 ± 0.093 | 1.01 (active) |
| CCOc1nc2cccc(C(=O)O)c2n1Cc1ccc(-c2ccccc2-c2nn[nH]n2)cc1 | 1.09 ± 0.15 | 1.17 ± 0.38 | 0.976 ± 0.054 | 0.907 ± 0.069 | 1.26 ± 0.31 | 0.98 ± 0.13 | 1.01 (active) |
| CCN(CC)CCOC(=O)c1ccc(N)cc1.Cl | 1.29 ± 0.2 | 1.08 ± 0.26 | 1.89 ± 0.82 | 0.923 ± 0.039 | 1.22 ± 0.43 | 1.16 ± 0.13 | 0.996 (active) |
| COc1ccc(N2CC(C(=O)NCc3ccccc3C(F)(F)F)CC2=O)cc1 (centres undefined) | 1 ± 0.11 | 1.07 ± 0.085 | 0.935 ± 0.041 | 1.03 ± 0.051 | 1.2 ± 0.1 | 1.14 ± 0.29 | 1 (active) |
| CC1=C(C(=O)OCC2CCCO2)C(c2ccc([N+](=O)[O-])cc2)C2=C(CC(C)(C)CC2=O)N1 (centres undefined) | 1.16 ± 0.19 | 0.887 ± 0.08 | 0.848 ± 0.078 | 0.553 ± 0.02 | 1.04 ± 0.23 | 0.984 ± 0.11 | 0.995 (active) |
| CN1CCC(=C2c3ccccc3C=Cc3ccccc32)CC1.Cl | 0.727 ± 0.13 | 0.808 ± 0.067 | 0.904 ± 0.048 | 0.794 ± 0.049 | 1 ± 0.19 | 0.974 ± 0.2 | 0.651 (inactive) |
| O=C1NC(=O)C(=Cc2ccc(F)cc2)S1 | 0.667 ± 0.052 | 0.951 ± 0.062 | 0.91 ± 0.032 | 0.773 ± 0.16 | 1.02 ± 0.089 | 1.02 ± 0.16 | 0.988 (active) |
| COc1cccc(-n2c(SCc3ccc(F)cc3)nc3c([nH]c4ccccc43)c2=O)c1 | 0.568 ± 0.034 | 1.14 ± 0.077 | 0.693 ± 0.06 | 0.717 ± 0.033 | 1.33 ± 0.15 | 0.902 ± 0.13 | 0.972 (active) |
| Nc1nc(N)nc(-c2cc(Cl)ccc2Cl)n1 | 0.906 ± 0.22 | 1 ± 0.052 | 1.05 ± 0.093 | 0.946 ± 0.052 | 1.18 ± 0.32 | 1.08 ± 0.17 | 0.986 (active) |
| Brc1ccc(Cn2c(CN3CCCC3)nc3ccccc32)cc1 | 0.679 ± 0.17 | 1.05 ± 0.092 | 1.07 ± 0.08 | 0.775 ± 0.029 | 1.12 ± 0.18 | 1.16 ± 0.22 | 0.957 (active) |
| CC(N)C12CC3CC(CC(C3)C1)C2 (centres undefined) | 0.979 ± 0.045 | 0.933 ± 0.14 | 1.06 ± 0.058 | 1.02 ± 0.056 | 1.12 ± 0.2 | 1.24 ± 0.37 | 1.01 (active) |
| O=S(=O)(NCc1ccc(-c2cccnc2)nc1)c1ccc(OC(F)(F)F)cc1 | 0.947 ± 0.068 | 1.01 ± 0.091 | 0.873 ± 0.058 | 0.961 ± 0.054 | 1.09 ± 0.066 | 1.16 ± 0.11 | 1.01 (active) |
| CC/C(=C(\c1ccccc1)c1ccc(OCCN(C)C)cc1)c1ccccc1.O=C(O)CC(O)(CC(=O)O)C(=O)O | 0.808 ± 0.064 | 0.859 ± 0.053 | 1.09 ± 0.11 | 0.963 ± 0.048 | 1.32 ± 0.076 | 1.38 ± 0.12 | 1.02 (active) |
| Cc1oncc1CNC(=O)c1ccc(C(C)(C)C)cc1 | 1.18 ± 0.089 | 1.1 ± 0.083 | 1.07 ± 0.049 | 0.779 ± 0.039 | 1.01 ± 0.05 | 1.02 ± 0.099 | 0.996 (active) |
| CS(=O)(=O)O.N#CC1(c2ccc(NC(=O)c3cccnc3NCc3ccncc3)cc2)CCCC1 | 0.394 ± 0.03 | 0.69 ± 0.033 | 0.547 ± 0.052 | 0.396 ± 0.019 | 1 ± 0.074 | 0.99 ± 0.083 | 0.992 (active) |
| COc1c2c(nc3ccccc13)OC(C(C)(O)COC(C)=O)C2 (centres undefined) | 0.944 ± 0.071 | 1.02 ± 0.11 | 0.953 ± 0.11 | 1.04 ± 0.045 | 1.42 ± 0.15 | 1.3 ± 0.22 | 1 (active) |
| CCc1c(C)c2ccc(OCC(C)=O)c(C)c2oc1=O | 0.936 ± 0.21 | 0.984 ± 0.098 | 0.938 ± 0.098 | 0.942 ± 0.068 | 1.27 ± 0.3 | 1.2 ± 0.13 | 0.991 (active) |
| CCOC(=O)CNS(=O)(=O)c1ccc([N+](=O)[O-])cc1 | 1.09 ± 0.093 | 1.05 ± 0.11 | 1.04 ± 0.061 | 0.997 ± 0.13 | 1.05 ± 0.044 | 1.09 ± 0.087 | 0.998 (active) |
| O=C(C(c1ccccc1)c1ccccc1)N1CCC(n2nccn2)CC1 | 1 ± 0.054 | 1.09 ± 0.13 | 0.904 ± 0.063 | 0.989 ± 0.053 | 1.25 ± 0.078 | 1.16 ± 0.12 | 0.999 (active) |
| N=C(N)Nc1nc(-c2ccccc2)c(-c2ccccc2)s1 | 0.98 ± 0.2 | 1.23 ± 0.18 | 1.29 ± 0.1 | 1.27 ± 0.06 | 1.26 ± 0.22 | 1.33 ± 0.19 | 1 (active) |
| CS(=O)(=O)O.Cc1ccc(NC(=O)c2ccc(CN3CCN(C)CC3)cc2)cc1Nc1nccc(-c2cccnc2)n1 | 0.119 ± 0.03 | 1.27 ± 0.28 | 1.89 ± 0.17 | 0.201 ± 0.0064 | 0.97 ± 0.18 | 1.75 ± 0.3 | 0.957 (active) |
| COC(=O)C1=CN(CC2CCCO2)C=C(C(=O)OC)C1c1ccc(OC)cc1 (centres undefined) | 1.1 ± 0.063 | 1.04 ± 0.079 | 1.09 ± 0.036 | 0.913 ± 0.037 | 0.993 ± 0.057 | 1.04 ± 0.1 | 0.993 (active) |
